Consider 81 compounds from PubChem BioAssay AID504660 (National Center for Advancing Translational Sciences (NCATS), 2011).

“And” between values parts separate entries of the source, which are not always exact repeats. Equal entries are not always repeated. The whole screen tested about 360,000 compounds, of which about 3,700 (1%) were called active. Many of the other results were omitted from the sample, so actives are more common in it than they were. Values without a mark were called inactive. No stated cut-off is given here; in the data, active means activation above about 30%; inactive means the rest.

The target in this test is D(1A) dopamine receptor (Homo sapiens) (UniProt P21728). Put plainly: Allosteric Agonists of the Human D1 Dopamine Receptor: qHTS. Further: 0% is about no effect. Conditions: HEK293 T-REx D1 cells, calcium flux, agonist mode; at 2 µM; stronger effect = higher value. In a few lines: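 Inducible HEK293 T-REx D1 cells, force-coupled to calcium signalling, were plated at 4000 cells/well with tetracycline and held overnight at 30 C. After no-wash calcium dye loading, compound-evoked calcium rise over 180 s flagged agonists.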
Chain of D(1A) dopamine receptor (Homo sapiens) (P21728 whole entry, looked up): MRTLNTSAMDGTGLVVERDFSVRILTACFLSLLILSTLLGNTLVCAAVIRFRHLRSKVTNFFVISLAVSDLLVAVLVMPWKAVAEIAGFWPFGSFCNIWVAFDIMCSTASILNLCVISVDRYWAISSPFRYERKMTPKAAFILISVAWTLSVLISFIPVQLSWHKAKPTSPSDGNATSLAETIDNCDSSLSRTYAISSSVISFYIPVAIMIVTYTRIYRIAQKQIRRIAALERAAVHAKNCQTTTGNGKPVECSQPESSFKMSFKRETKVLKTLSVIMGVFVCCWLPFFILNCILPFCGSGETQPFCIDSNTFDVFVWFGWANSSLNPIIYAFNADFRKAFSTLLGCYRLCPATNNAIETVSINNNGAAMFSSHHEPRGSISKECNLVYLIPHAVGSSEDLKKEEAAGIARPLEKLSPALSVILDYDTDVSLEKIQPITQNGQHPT
Background: qHTS replaces the single test concentration by a dilution series.
For the compound `O=C(c1ccc(F)cc1)n1c(=S)nc2ccccn21`, the activation is 2.37%.

On to `CCOC(=O)N1CCc2c(sc(NCc3cccc(F)c3)c2C(=O)Nc2ccccc2OCC)C1`, for which the activation was -1.06%.

`Cc1cccc(NC(=O)c2ccc(F)c(S(=O)(=O)N(C)C3CCCCC3)c2)c1`: the activation is 0.598%.

For the compound `Cc1noc(C)c1-c1ccc2ncnc(NC(C)c3ccco3)c2c1` (stereo unspecified), the activation was -0.27%.

For `CCc1ccccc1NC(=O)c1cc(-c2ccc3c(c2)OCO3)on1`, the activation was 1.41% and 1.39%.

Regarding `CN1CCN(CCCNC(=O)c2ccc(/C=C3\Oc4ccccc4N(Cc4ccc(Cl)cc4)C3=O)cc2)CC1`, the activation is 87.5% (active).

As to `CCOc1ccc(S(=O)(=O)Nc2cccc(C(=O)NCC3(N4CCCCC4)CCCCC3)c2)cc1`, the activation was 5.67%.

On to `O=[S+]([O-])(c1ccc2c(c1)OCCO2)N1CCN([S+](=O)([O-])c2c(Cl)cc(Cl)cc2Br)CC1`, for which the activation is 0.0145%.

Turning to `CCOC(=O)N1CCc2c(sc3c2c(=O)n(Cc2ccccc2)c(=O)n3CC(=O)Nc2cccc(C)c2)C1`, the activation was 47.3% (active).

With `Cc1cc(C(=O)NNC(=S)Nc2ccccc2C)cs1`, the activation was 2.41%.

For the compound `O=C(CNC(=O)c1ccccc1F)c1ccc(Br)cc1`, the activation is -0.969%.

Regarding `Cn1nnnc1Sc1ncnc2scc(-c3ccccc3[N+](=O)[O-])c12`, the activation was 1.58%.

As to `Cc1c(CCOC(=O)c2cc([N+](=O)[O-])ccc2Cl)sc[n+]1CCCCS(=O)(=O)[O-]`, the activation was 2.52%.

Regarding `COc1ccc2cc(-c3nc(Cl)c4c5c(sc4n3)CC(C)CC5)c(=O)oc2c1` (stereo unspecified), the activation is 8.22%.

In the case of `CN(C)CCCn1c(-c2ccc(Cl)cc2)csc1=Nc1ccccc1`, the activation was 39% (active).

Turning to `NS(=O)(=O)c1ccc(NC(=O)COC(=O)c2c3c(nc4ccccc24)/C(=C\c2ccc4c(c2)OCO4)CCC3)cc1`, the activation is 59.4% (active).

Take `Cc1ccc(S(=O)(=O)c2c(Nc3cccc(Cl)c3)sc(C(=O)c3ccc4c(c3)OCO4)c2N)cc1`: the activation is 61.9% (active).

As to `CC(=O)c1ccc(NC(=O)CSc2nnc(NC(=O)Nc3ccccc3)s2)cc1`, the activation was 2.71%.

Consider `Cc1c(NC(=S)NCc2ccc(F)cc2)cccc1[N+](=O)[O-]`, for which the activation was 31.7% (active).

Take `Cn1c(=O)c2c(SCC(=O)N3CCc4ccccc43)nc(-c3ccc(Cl)cc3)nc2n(C)c1=O`: the activation is 0.75%.

On to `CSCCC(NC(=O)COc1ccccc1)C(=O)OCCOc1ccc(Br)cc1` (stereo unspecified), for which the activation is 30.8% (active).

Regarding `CCOc1ccc(CCNC(=O)c2c(C)oc3ncn(C)c(=O)c23)cc1`, the activation was 0.93%.

As for `COc1cc(C(=O)NCc2ccncc2)cc(Br)c1OCc1ccccc1`, the activation was 62.9% (active).

Take `COc1ccc(-c2nc3ccccc3s2)cc1NC(=O)COc1ccccc1C`: the activation was -0.142%.

`N#C/C(=C/c1ccc(N2CCOCC2)o1)C(=O)N1CCOCC1`: the activation is 51.4% (active).

For `COc1cccc(-n2ccn(CC(=O)NCc3ccc(C)cc3)c(=O)c2=O)c1`, the activation is 14.3%.

For `O=C(COc1ccc(NC(=O)c2ccccc2[N+](=O)[O-])cc1)c1ccc(F)cc1`, the activation is 3.67%.

`CO/N=C(/CS(=O)(=O)c1ccc(Br)cc1)c1ccc(OC)cc1`: the activation is 0.348%.

For `Cc1ccc2sc(N(Cc3cccnc3)C(=O)C3COc4ccccc4O3)nc2c1C` (stereo unspecified), the activation is 20.1%.

With `COc1ccc(Cl)cc1NC(=O)c1sc2nc3c(cc2c1N)CN(C)CC3`, the activation was 5%.

As to `Cc1ccc(NC(=O)CN2C(=O)C(c3ccc(F)cc3)=NC23CCCCCC3)c(C)c1`, the activation is 7.18%.

As to `Cc1cc(C)c2oc(-c3cccc(NC(=O)c4cccc(F)c4)c3C)nc2c1`, the activation was 1.24%.

Take `CCCCCN(C(=O)NC(=O)Nc1ccccc1C)S(C)(=O)=O`: the activation is 4.03%.

With `CC(NC(=O)Cn1cc(C(F)(F)F)cc(Cl)c1=O)c1ccccc1` (stereo unspecified), the activation was -0.532%.

Turning to `COc1cccc(CNC(=O)c2ccc3c(c2)N(Cc2ccc(C(F)(F)F)cc2)C(=O)c2ccccc2S3)c1OC`, the activation was 7.24%.

For `COc1ccc(S(=O)(=O)NCc2cccn2Cc2cccc(C)c2)cc1`, the activation was 23.9%.

As to `N#CC1(NC(=O)COC(=O)CCN=C2NS(=O)(=O)c3ccccc32)CCCCC1`, the activation is 4.55%.

Turning to `COc1ccc(CCNC(=O)CCCn2c(=O)c3ccccc3n(Cc3ccc(C)cc3)c2=O)cc1OC`, the activation is -2.01%.

As to `COc1cccc(NC(=O)C2CCN(c3cc(C)nc4c(-c5ccc(Cl)cc5)c(C)nn34)CC2)c1`, the activation is 0.702%.

For `Cc1c(Nc2cc(N3CCCC(C)C3)c3nonc3c2[N+](=O)[O-])c(=O)n(-c2ccccc2)n1C` (stereo unspecified), the activation was -0.0536%.

As to `CCc1nc2cccnc2n1-c1ccc(CC(=O)Nc2c(C)cccc2C)cc1`, the activation is 1.78%.

Consider `O=C(Nc1cccc(-c2nc3ccccc3o2)c1)c1cccc(Br)c1`, for which the activation is 11.1%.

As to `CC1=C(c2ccc(Cl)cc2)S(=O)(=O)N=C1N1CCN(c2cc(C)ccc2C)CC1`, the activation was 7.7%.

In the case of `CC(NC(=O)c1cc(-c2ccccc2)on1)c1ccccc1` (stereo unspecified), the activation is 94.3% (active).

Consider `O=C(NC1CC(=O)N(c2ccccc2)C1)c1ccco1` (stereo unspecified), for which the activation is 2.23%.

On to `CN(Cc1nc2ccccc2c(=O)[nH]1)Cc1cc(=O)oc2ccc3ccccc3c12`, for which the activation was -0.344%.

Take `Cc1ccc(C(=O)CC2(O)C(=O)N(CCc3ccccc3)c3ccc(Br)cc32)cc1` (stereo unspecified): the activation is 9.1%.

`Cc1cc2oc(C(=O)N(Cc3ccc(Cl)cc3)Cc3ccco3)c(C)c2cc1Cl`: the activation is 18.5%.

For `CCOC(=O)c1[nH]c(C)c(CCC(=O)NCc2ccccc2C)c1C`, the activation is -0.942%.

With `CCOc1cc(CNC(=O)c2sc3ncnc(N(C)C4CCCCC4)c3c2C)ccc1OC`, the activation was 2.38%.

As to `C/C(N)=C(/C#N)C(=O)COC(=O)C1=NN(c2ccccc2)C(=O)CC1`, the activation was 2.53%.

Consider `Cc1ccc(NC(=O)CCCNC(=O)c2ccc(Cl)cc2)cc1S(=O)(=O)N1CCOCC1`, for which the activation was 0.321%.

Turning to `O=C1NC(=O)C2C1C(c1ccc([N+](=O)[O-])cc1)=NN2Cc1ccccc1` (stereo unspecified), the activation is 44.8% (active).

In the case of `COc1ccc(CCNC(=O)C2CCCN(Cc3nc(-c4cccc(Cl)c4)oc3C)C2)cc1OC` (stereo unspecified), the activation was 19.6%.

With `O=C(NCCCN1CCN(c2ccc(F)cc2)CC1)Nc1ccc([N+](=O)[O-])cc1`, the activation is 32.8% (active).

Take `Cc1c(CCO)sc[n+]1CC(=O)OC12CC3CC(CC(C3)C1)C2`: the activation is 2.73%.

As to `Cc1cc(C)nc(NC(=O)Nc2ccccc2C(F)(F)F)n1`, the activation is 7.87%.

In the case of `CCC(C(=O)Nc1ccc(C(C)C)cc1)c1ccccc1` (stereo unspecified), the activation is 75.7% (active).

With `Cc1cccc(S(=O)(=O)c2cn(Cc3ccccc3)c3cc(N4CCOCC4)c(F)cc3c2=O)c1`, the activation is 1.08%.

In the case of `O=C(NCCCN1CCCCC1)c1ccc2c(c1)NC(=O)C(N1CCOCC1)S2` (stereo unspecified), the activation is 1.92%.

`O=C(Nc1cc(Cl)cc(Cl)c1)c1ccc2c(c1)N(Cc1cccc(Cl)c1)C(=O)c1ccccc1S2=O` (stereo unspecified): the activation is 6.19%.

`O=C(O)CCC(=O)Nc1ccc(N2CCOCC2)cc1`: the activation is 4.21%.

`CCNS(=O)(=O)c1cc(-c2nnc(Nc3cccc(C(F)(F)F)c3)c3ccccc23)ccc1C`: the activation is 4.19%.

Consider `CC1(C(=O)NCCc2c[nH]c3ccccc23)C=CC2(CCCCC2)N1C(=O)c1ccccc1` (stereo unspecified), for which the activation was -1.33%.

Consider `COc1ccccc1CN1CCC(CNC(=O)c2cnn(-c3cccc(Cl)c3)c2C2CCN(C(=O)OC(C)(C)C)CC2)CC1`, for which the activation is 9.95%.

For the compound `CC(=O)c1c(C)n(S(=O)(=O)c2ccc(Cl)cc2)c2ccc(NS(=O)(=O)c3ccc(Cl)cc3)cc12`, the activation is 2.47%.

`COc1cccc(C(=O)NC2(C(F)(F)F)C(=O)Nc3c2c(=O)[nH]c(=O)n3-c2ccc(C)cc2)c1` (stereo unspecified): the activation was -0.234%.

For the compound `C=CCOc1cccc(CNCc2cccnc2)c1`, the activation was 3.75%.

Consider `Cc1cc(S(=O)(=O)c2cc3ccc(O)c(C)c3oc2=O)ccc1F`, for which the activation is 56.6% (active).

On to `O=C(NCc1ccccc1)C(=O)NCC(c1ccco1)S(=O)(=O)c1ccc(Cl)cc1` (stereo unspecified), for which the activation was 0.796%.

Regarding `COc1cc(C(=O)NCC(c2ccc(Cl)cc2)N2CCOCC2)cc(OC)c1OC` (stereo unspecified), the activation was -0.448%.

Consider `O=C(CCCCn1c(=O)c2ccccc2n(CC(=O)Nc2cccc(C(F)(F)F)c2)c1=O)NCc1ccc2c(c1)OCO2`, for which the activation was 4.77%.

Consider `CCSC1=NCCN1C(=O)c1ccc(S(=O)(=O)N(CC)CC)cc1`, for which the activation is 1.17%.

Turning to `CCc1nccn1S(=O)(=O)c1cc(Br)ccc1Br`, the activation was -0.03%.

For `COc1ccc(OCCCn2cccc2/C=C2/C(=N)N3OC(C)=CC3=NC2=O)cc1`, the activation was 1.18%.

As for `COc1ccc(NC(=O)CSC2=Nc3ccccc3C3=NC(CC(=O)NCc4ccccc4OC)C(=O)N23)cc1Cl` (stereo unspecified), the activation is 4.46%.

Consider `C=C(Br)Cn1c(CCCC)nc2ccccc21`, for which the activation is 2.85%.

For the compound `COc1ccc(CCNC(=O)c2ccc(CS(=O)(=O)c3ccc(Br)cc3)o2)cc1OC`, the activation was 17.3%.

Turning to `Cc1ccc(O)c(NC(=S)NC(=O)COc2ccc(Br)cc2)c1`, the activation is 54.2% (active).

Regarding `S=C(Nc1ccc(Br)cc1)NC1CCN(Cc2ccccc2)CC1`, the activation was 39.5% (active).

As for `O=C(NCCc1c[nH]c2ccccc12)C1CCN(Cc2ccc(Br)cc2)CC1`, the activation was 35.5% (active).
